# Screens (PubChem BioAssay)
# Sampled rows, rich in hits. Any-hit rate of the full collection: about 4.7%.
# NTMT1 inhibitor: inhibitors of human N-terminal methyltransferase NTMT1; NTMT1 MTase-Glo SAH luminescence, purified enzyme; Potency, µM (titrated, usually from 114 µM), for inactives: at the highest dose activity change, negative = inhibition, usual class: inhibitors; hit rate 2.5% among 59,000; AID 1645870;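 note: potency is the fitted concentration of half-maximal effect; plate controls were DMSO vehicle for no effect and no enzyme for full effect; nearly all actives have a fitted effect of over 65% in size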
# Target sequence (Q9BV86 whole entry, looked up): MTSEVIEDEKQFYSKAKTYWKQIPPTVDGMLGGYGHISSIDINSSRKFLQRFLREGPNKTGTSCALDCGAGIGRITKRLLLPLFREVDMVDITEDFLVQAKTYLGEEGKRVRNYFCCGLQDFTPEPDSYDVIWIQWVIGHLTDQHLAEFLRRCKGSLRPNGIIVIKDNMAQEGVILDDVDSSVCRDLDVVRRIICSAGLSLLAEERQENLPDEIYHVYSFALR
# DRV1 agonist: activates human resolvin D1 receptor GPR32; CHO-K1 GPR32 beta-arrestin PathHunter luminescence, 90 min; zero percent set by DMSO-only wells; O75388; activation, % at 76.9 µM; hit rate 2.5% among 48,000;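 active = activation of at least 60% and not above a set upper limit, about 1 call in 100 departs from these limits; inconclusive = activation of 40% to 60%, or above that upper limit; inactive = activation under 40%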; note: 0% is about no effect
# Target sequence (O75388 whole entry, looked up): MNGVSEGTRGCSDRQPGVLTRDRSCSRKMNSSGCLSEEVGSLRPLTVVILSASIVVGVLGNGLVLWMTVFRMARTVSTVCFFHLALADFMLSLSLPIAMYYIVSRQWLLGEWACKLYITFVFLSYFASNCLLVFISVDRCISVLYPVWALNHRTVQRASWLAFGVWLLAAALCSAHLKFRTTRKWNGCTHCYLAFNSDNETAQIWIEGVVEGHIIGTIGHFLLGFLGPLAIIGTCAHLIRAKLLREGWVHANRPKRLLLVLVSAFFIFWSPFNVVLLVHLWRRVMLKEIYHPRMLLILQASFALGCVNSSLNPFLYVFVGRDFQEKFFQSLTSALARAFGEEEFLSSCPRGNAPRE
#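 Luminescent readout of beta-Gal complementation quantifies ligand-induced beta-arrestin association with GPR32 in CHO-K1 cells; 90 min compound incubation at 37 °C, detection 1 h at room temperature.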
# FH mod: Identification of activators of human fumarate hydratase by quantitative high-throughput screening; Fumarate hydratase, mitochondrial (Homo sapiens), P07954; FH coupled MDH/diaphorase resazurin fluorescence, 15 min; Potency, µM (highest dose often 79.9 µM), for the others: at the top dose activity change, negative = inhibition, hits mostly inhibitors; hit rate 0.22% among 54,000; AID 1347055, 2019; note: potency is the fitted concentration of half-maximal effect; % is set by controls: 0 for no effect and ±100 for the full control effect; the screen sought activators but most active calls are inhibition curves; nearly all actives have a fitted effect of over 45% in size
# HTT-AS act: activates huntingtin-antisense promoter activity; HEK293 HTT-AS promoter firefly luciferase reporter, 24 h; response scale: percent change from vehicle, -100% = no light; Potency, µM (series often up to 57.5 µM), inactives show at the top dose activity change, positive = activation, most hits filed as activators; hit rate 0.24% among 48,000; AID 1508624; note: potency is the fitted concentration of half-maximal effect; nearly all actives have a fitted effect of over 55% in size
#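 Firefly luciferase readout (Dual-Glo, 10 min RT) after 24 h, 37 °C compound exposure (final up to 57.5 uM) of HEK293 reporter cells cultured 24 h beforehand; PTC124 at 50 uM final as control inhibitor; activity scaled vehicle 0%, zero RLU -100%.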
# HTT prom inh: inhibits huntingtin promoter activity; Potency, µM (titrated, usually from 57.5 µM), for the others: at the highest dose activity change, negative = inhibition, usual class: inhibitors; HEK293 HTT promoter firefly luciferase reporter, 24 h; hit rate 0.93% among 48,000; AID 1508623; note: potency is the fitted concentration of half-maximal effect; nearly all actives have a fitted effect of over 50% in size
#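 Quantitative HTS used concentration series of up to 57.5 uM final on HEK293 luciferase reporter cells, 24 h at 37 degrees C. Readout was Dual-Glo firefly luminescence.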
# GALC G270D act: enhancers of human galactocerebrosidase G270D mutant activity in cells; AID 1159614; 145M-Twi-hGALC-G270D cells (Twitcher mouse brain line with human GALC G270D), HMU-beta-Gal fluorescence, 48 h; P54803; Potency, µM (titrated, usually from 57.5 µM), hits mostly activators; hit rate 0.1% among 45,000; note: potency is the fitted concentration of half-maximal effect; 0% is about no effect; nearly all actives have a fitted effect of over 65% in size
#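 Fluorescence readout: HMU-β-gal cleavage by mutant GALC (0.1 mM final, citrate/phosphate pH 5.2 with 1 mg/mL taurocholate), stopped with carbonate/bicarbonate plus Triton X-100. Cells: murine Twitcher 145M-Twi expressing human G270D GALC; qHTS for activators.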
# Starred values were filed as active, the others as inactive; i = inactive; ? = inconclusive; . = not tested or not shown; ! = repeats disagree; [ ] = dose if it differs, or a comment. Unless noted, calls come from the whole dose curve; as a rule, active = well fitted curve in the direction sought with a large enough effect; inconclusive = small, poorly fitted or top-dose-only effect, or another doubt; inactive = no such curve, though single readings can be large; an effect the other way counts as inactive or inconclusive.
SMILES,NTMT1 inhibitor,DRV1 agonist,FH mod,HTT-AS act,HTT prom inh,GALC G270D act
CCCCN(CC)C(=O)C1CCC(CNS(=O)(=O)c2cccc3nsnc23)CC1 (stereo not given),-12%,68*,-2%,-8%[11.5 µM],?,i
Cc1ccc(-n2nc3c(=O)n(C(C)C(=O)NCc4ccc(OC(C)C)cc4)nc(C)c3c2C)cc1 (stereo not given),3%,-2,-12%,-58%,7.1µM*,i
CCCC(C(=O)O)c1c(C)nc2ccc(Cl)cc2c1-c1ccccc1 (stereo not given),-1%[57.5 µM],.,4%,.,.,.
Cc1ccc(Cl)cc1-n1ncc2c(NC3CCCCC3)ncnc21,-3%,68*,-18%,-12%,?,i
Cc1oc2ncnc(N3CCOCC3)c2c1C(=O)N(Cc1ccccc1)C(C)C,?,-13,5%,-11%,-9%,i
CCc1nonc1NC(=O)c1oc2ccccc2c1C,3%,66*,4%,?,17%,i
C=C1c2cccc(O)c2C(O)=C2C(=O)[C@@]3(O)C(O)=C(C(N)=O)C(=O)[C@@H](N(C)C)[C@@H]3[C@@H](O)[C@H]12,13µM*,.,-10%[53.3 µM],-54%,?,.
CC1=C(/C=C/C(C)=C\C=C\C(C)=C/C(=O)O)C(C)(C)CCC1,-2%[57.5 µM],.,0%,.,.,.
OCCCc1ccccc1,-12%[57.5 µM],-5,-12%[53.3 µM],1%,-4%,i
CC(C)(C)NC(=O)c1cncn1C1CCN(c2ccc(-c3nnc(C(F)(F)F)o3)cn2)CC1,13%,.,.,.,.,.
Fc1ccc(-c2nc(-c3ccncc3)nc3ccccc23)cc1F,6%,.,.,.,.,.
CC(C)(C)OC(=O)N1CCN(c2ccc(NCc3ccc(-c4cccc([N+](=O)[O-])c4)o3)cc2)CC1,-23%,.,.,.,.,.
C/C=C/C=C/C(O)=C1\C(=O)[C@]2(C)C3C(C(=O)CC/C=C/C)=C(O)C4(C)C1[C@]1(C)O[C@@]4(O)[C@@]3(C)O[C@@]12O,-10%[29.8 µM],.,0%[53.3 µM],.,.,.
Cc1nn2c(=O)cc(COC(=O)c3cccc(NC(=O)COc4ccccc4C)c3)nc2s1,9%,-16,?,-90%,3.2µM*,i
O=C(O)c1ccc(-n2cccc2/C=C2\SC(=O)N(Cc3ccccc3Cl)C2=O)cc1,50µM*,.,.,.,.,.
O=C1CCCC2=C1C(c1[nH]ncc1Cl)N=C(Nc1nc3ccc(Cl)cc3o1)N2 (stereo not given),-12%[57.5 µM],.,.,.,.,.
CCOC(=O)N1CCc2c(sc(NCc3ccc(OCC)cc3)c2C(=O)Nc2ccc(OC)cc2OC)C1,7%,?,-18%,-82%,10µM*,i
Cc1cc(C)cc(NC(=O)Nc2ccc3nc(N4CCN(C)CC4)cc(C)c3c2)c1,9%,14,-6%,-18%,4%,18µM*
O=C1Nc2ccc(C(=O)c3ccco3)cc2/C1=C/c1cc(Cl)c(O)c(Cl)c1,4µM*,.,.,.,.,.
Cc1ccc(C)c(N2CCN(CCCNC(=O)Nc3cc(Cl)ccc3C)CC2)c1,-4%,-4,-20%,-27%,-14%,i
O[C@@](Cc1ncc(CC2(C(F)(F)F)CC2)[nH]1)(c1ccc(-n2cccn2)cc1)C(F)(F)F,-6%[57.5 µM],.,-2%,.,.,.
CCOc1ccccc1NC(=O)CSc1nc2ccccc2c2nc(CCn3cncc3C)nn12,?,97*,3%,-20%,-27%,i
Cc1cccc(C#Cc2cc(F)cc(C#N)c2)n1,1%[57.5 µM],.,?,.,.,.
Cc1cccc(NC(=O)c2ccc(-c3ccccc3)s2)c1,-11%,-9,8%,25%,45%,i
CCn1c(=O)cc(SCC(=O)NCCc2cccc(C)c2)c2ccccc21,-7%,97*,-15%,0%,-16%,i
SMILES,NTMT1 inhibitor,DRV1 agonist,FH mod,HTT-AS act,HTT prom inh,GALC G270D act
CCOc1ccc(CCNC(=O)c2cc3sccc3n2CCN(C)C)cc1OCC,-23%,.,.,.,.,.
COc1cccc(NC(CNS(=O)(=O)c2ccc(C)cc2)c2ccccc2)c1 (stereo not given),2%,31,?,-22%,?,i
COc1ccc(NS(=O)(=O)c2ccc3[nH]c4c(c3c2)CCCC4)cc1Cl,-4%,90*,?,-35%,-19%,i
COc1ccc2c(c1)CN(C(=O)CCN1CCC(Cc3ccccc3)CC1)CCS2,16%[29.8 µM],.,?,.,.,.
CCOC(=O)CC(NC(=O)CCc1c(C)nc2cc(-c3ccccc3)nn2c1C)c1ccc(C)cc1 (stereo not given),-1%,-2,-22%,-80%,2.5µM*,i
O=C(Nc1ccc(Cl)cc1)c1cc(S(=O)(=O)N2CCCc3ccccc32)ccc1F,-7%,-23,-23%,-46%,25µM*,i
O=[S+]([O-])(c1ccc(N2CCOCC2)nc1)N1CCN([S+](=O)([O-])c2c(F)cccc2F)CC1,5%,.,.,.,.,.
CCCCN(CCCC)C(=O)c1cc2c(=O)n3cccc(C)c3nc2s1,3%,28,?,-14%,-5%,i
COc1ccc(NC(=O)c2ccc(-c3nc(CSc4ccc(C)cc4)c(C)o3)cc2)cc1Cl,-3%,-4,-8%,-8%,4.5µM*,i
COc1ccccc1C1NC(=O)c2n[nH]c(-c3cccs3)c21 (stereo not given),?,104*,-20%,-33%,?,i
CCn1cc(C(=O)N2CCN(c3cccc(C)c3C)CC2)c2cc(OC)c(OC)cc2c1=O,-2%,76*,-10%,-19%,-16%,i
O=S(=O)(NCc1ccc(F)cc1)c1ccc2[nH]c3c(c2c1)CCCC3,?,118*,?,-28%,-13%,i
CC(=O)N1CCCc2cc(S(=O)(=O)N3CCCC(C(=O)N4CCN(c5ccccc5F)CC4)C3)ccc21 (stereo not given),-2%,41,-1%,-34%,10µM*,i
CCOc1ccc(C(=O)Nc2c(C(=O)c3ccccc3)oc3ccccc23)cc1,5%,-8,11%,-2%,12%,i
COc1ccc(NC(=O)C2CCCN(S(=O)(=O)c3ccc4c(c3)CCCC(=O)N4)C2)cc1OC (stereo not given),-6%,63*,-5%,-34%,?,i
COc1cc2ccccc2cc1C(=O)N1CCN(c2nc3ccc(F)cc3s2)CC1,2%,-5,-20%,-42%,?,i
Cc1ccc(CN2C(=O)N(c3ccc(F)cc3)C(=O)C2CC(=O)Nc2ccc(Cl)cc2)cc1 (stereo not given),5%,4,-16%,-50%,?,i
Cc1ccc(Nc2ncc3c(n2)N(C)C(=O)N(c2cc(NC(=O)c4cccc(C(F)(F)F)c4)ccc2C)C3)cn1,7%,.,-16%,.,.,.
